This note sets out measurements from PubChem BioAssay AID589 (National Center for Advancing Translational Sciences (NCATS), 2007).

Hit rate of the full screen: of about 59,000 compounds, about 6,200 (11%) were called active. Inconclusive results (about 9%) are left out. No stated cut-off is given here; in the data, active means max dye-equivalent concentration above about 10 nM; inconclusive means mostly about 1.1 nM to 9.6 nM; inactive means weaker than that. Shown is part of a subset that was picked to be rich in actives.

A short description of this test: qHTS Assay for Spectroscopic Profiling in 4-MU Spectral Region. To be noted: compound autofluorescence, 340/450 nm, 4-MU equivalents; hits give high values. In outline: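 Intrinsic fluorescence at 340/450 nm (ex/em) was read after 15 min at room temperature in pH 8.0, 100 mM Tris. Each compound concentration expressed as 4-MU-equivalent concentration from a six-point 4-MU standard series on each plate.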
Background: qHTS replaces the single test concentration by a dilution series.
In the case of `COc1ccc(OC)c(NC(=O)Cn2c(=O)oc3ccccc32)c1`, the max dye-equivalent concentration entry was “inactive”.

For `Cc1nc2ccccc2c2oc(C(=O)NCC3CCCO3)cc12` (stereo not given), the max dye-equivalent concentration is 12 nM (active).

With `CN(C)CCCNc1c2c(c(C#N)c3nc4ccccc4n13)CCC2`, the max dye-equivalent concentration was 98 nM (active).

For the molecule `COc1ccccc1Nc1ncc(C(C)=O)c(C)n1`, the max dye-equivalent concentration result was “inactive”.

Turning to `CCCCSc1nnc(-c2ccc(NC(=O)CC)cc2)n1C`, the max dye-equivalent concentration entry is “inactive”.

Consider `c1ccc(-n2nnnc2N2CCOCC2)cc1`, for which the max dye-equivalent concentration entry is “inactive”.

For the molecule `CCC(C)Sc1nc2c(c(=O)[nH]c(=O)n2C)n1CC(O)COc1cccc2ccccc12` (stereo not given), the max dye-equivalent concentration result was “inactive”.

On to `Cc1c(O)c(Br)c(C)c(O)c1Br` (tested in a mixture with another compound), for which the max dye-equivalent concentration entry was “inactive”.

`COCCn1nnnc1C(c1ccccc1Cl)N1CCN(c2ccccc2OC)CC1` (stereo not given): the max dye-equivalent concentration result was “inactive”.

As for `CC(C)CNS(=O)(=O)c1ccc(OCC(=O)Nc2ccc3c(c2)OCO3)c(Cl)c1`, the max dye-equivalent concentration entry is “inactive”.

`CC(=NCc1ccco1)C1=C(O)c2ccccc2C1=O`: the max dye-equivalent concentration entry is “inactive”.

On to `CCOC(=O)N1CCN(C(=O)C2CCN(c3ncnc4c3sc3cccc(F)c34)CC2)CC1`, for which the max dye-equivalent concentration is 18 nM (active).

In the case of `Cc1cc(NC(=O)CCC(=O)N(c2ccccc2)C(C(=O)NC2CCCC2)c2ccncc2)no1` (stereo not given), the max dye-equivalent concentration result was “inactive”.

As to `O=C(CSc1nc(-c2ccco2)cc(C(F)(F)F)n1)N1CCc2ccccc2C1`, the max dye-equivalent concentration entry is “inactive”.

Turning to `CC1Oc2ccccc2N(Cc2cccnc2)C1=O` (stereo not given), the max dye-equivalent concentration result was “inactive”.

For the molecule `CC(C)(C)n1nnc(CCc2nnn(C(C)(C)C)n2)n1`, the max dye-equivalent concentration entry is “inactive”.

On to `O=C(OCCN1CCOCC1)C1(c2ccccc2)CCCCC1`, for which the max dye-equivalent concentration entry is “inactive”.

Regarding `Cc1ccc(Cc2cncc(O)c2)cc1S(=O)(=O)O`, the max dye-equivalent concentration result is “inactive”.

Regarding `Cc1ccc2c(c1)c1ncn(CCC3=CCCCC3)c(=O)c1n2C`, the max dye-equivalent concentration was 38 nM (active).

In the case of `Cc1ccccc1N1CCN(S(=O)(=O)C[C@@]23CC[C@H](C[C@H]2NC(=O)[C@@H](N)CCS(C)(=O)=O)C3(C)C)CC1`, the max dye-equivalent concentration entry was “inactive”.

With `Cc1ccc(NC(=O)CCNS(=O)(=O)c2ccc3c(c2)oc(=O)n3C)cc1C`, the max dye-equivalent concentration entry is “inactive”.

With `Cc1cc(C)c(C#N)c(SCS(=O)c2ccc(C(C)(C)C)cc2)n1` (stereo not given), the max dye-equivalent concentration result is “inactive”.

Regarding `COc1ccc(OCC(=O)N2CCN(C(=O)COc3ccccc3)CC2)cc1`, the max dye-equivalent concentration entry is “inactive”.

Take `Cn1c(NC(=O)c2ccco2)c(-c2ccccc2Cl)c(=O)c2ccccc21`: the max dye-equivalent concentration entry is “inactive”.

For the molecule `CC(=O)Nc1cccc2c1[n+]([O-])c(C)c(C)[n+]2[O-]`, the max dye-equivalent concentration entry is “inactive”.

On to `C[C@@H]1CC[C@H]2[C@H](C)[C@H]3[C@H](C[C@H]4[C@@H]5CC=C6C[C@@H](O)CC[C@@]6(C)[C@@H]5C[C@@H](O)[C@]34C)N2C1`, for which the max dye-equivalent concentration entry is “inactive”.

For `CCC(=O)Nc1sc(C(=O)N2CCCCC2)c(C)c1C#N`, the max dye-equivalent concentration entry was “inactive”.

As to `Cc1cc(NC(=O)COC(=O)c2ccc(F)c(S(=O)(=O)N3CCOCC3)c2)no1`, the max dye-equivalent concentration entry is “inactive”.

With `Cc1cccc2cc(C#N)c(N3CCCC3)nc12`, the max dye-equivalent concentration is 42 nM (active).

As for `Cc1cc(C)c2c(c1)cc(C)c1nnc(SCC(=O)Nc3cc(C)on3)n12`, the max dye-equivalent concentration result is “inactive”.

As to `N#Cc1ccc(COC(=O)Cn2nnc(-c3ccccc3)n2)cc1`, the max dye-equivalent concentration entry is “inactive”.

As for `O=C(CSc1nnc(-c2ccccn2)n1-c1ccccc1)Nc1ccc2c(c1)OCO2`, the max dye-equivalent concentration entry is “inactive”.

As to `CC(C(=O)O)N1C(=O)c2cccc3cccc1c23` (stereo not given), the max dye-equivalent concentration was 15 nM (active).

With `CCOC(=O)c1sc(NC(=O)CSc2nnc(-c3ccco3)o2)c(C(=O)OCC)c1C`, the max dye-equivalent concentration entry was “inactive”.

As to `Cc1cc(-n2nc(C)cc2C)n2ncc(-c3ccccc3)c2n1`, the max dye-equivalent concentration result is “inactive”.

As to `O=C(/C=N/O)Nc1ccccc1`, the max dye-equivalent concentration entry was “inactive”.

`Cc1ccc(C(c2nnnn2CS(=O)(=O)c2ccc(C)cc2)N2CCC(C(N)=O)CC2)cc1` (stereo not given): the max dye-equivalent concentration entry was “inactive”.

On to `CCn1nc(C(=O)OCC(=O)N2c3ccccc3CC2C)c2ccccc2c1=O` (stereo not given), for which the max dye-equivalent concentration entry is “inactive”.

With `Nc1ccc(-c2nnc(-c3ccc(-c4ccccc4)cc3)o2)cc1`, the max dye-equivalent concentration is 170 nM (active).

For the molecule `O=C(Cn1c(=O)n(Cc2ccco2)c(=O)c2ccccc21)NCC1CCCO1` (stereo not given), the max dye-equivalent concentration result was “inactive”.

As to `Cc1ccc2c(c1)sc1ncc(NC(=O)c3ccccc3)c(=O)n12`, the max dye-equivalent concentration is 55 nM (active).

For the molecule `O=C1NC(c2ccncc2)Nc2sc3c(c21)CCCC3` (stereo not given), the max dye-equivalent concentration was 59 nM (active).

With `Cc1cccc2cc(CN(Cc3ccc4c(c3)OCO4)Cc3nnnn3C3CCCC3)c(=O)[nH]c12`, the max dye-equivalent concentration result is “inactive”.

As for `Cc1cc(C(=O)CC#N)c(C)n1CC(F)(F)F`, the max dye-equivalent concentration entry was “inactive”.

With `Cc1nc(SCC(=O)Nc2cc(C)on2)c2c3c(sc2n1)CCCC3`, the max dye-equivalent concentration result was “inactive”.

`C=CCn1c(C2CC(=O)N(c3ccc(C)cc3)C2)nc2ccccc21` (stereo not given): the max dye-equivalent concentration entry is “inactive”.

Consider `Cc1cc(NC(=O)c2cc(-c3cccs3)on2)nn1Cc1ccc(Cl)cc1`, for which the max dye-equivalent concentration result is “inactive”.

For `CCC1=C(C(=O)OC)C(c2cc(OC)ccc2OC)C(C#N)=C(N)O1` (stereo not given), the max dye-equivalent concentration result is “inactive”.

For the molecule `COc1ccc(-c2noc(CN(C)S(=O)(=O)c3ccc(C)cc3)n2)cc1`, the max dye-equivalent concentration entry is “inactive”.

On to `CC(C)NC(=O)N1CCCC2(CCN(C(=O)c3cccn3C)CC2)C1`, for which the max dye-equivalent concentration entry is “inactive”.

As to `CS(=O)(=O)N(CC(=O)NCc1ccco1)c1ccc2c(c1)OCO2`, the max dye-equivalent concentration is 27 nM (active).

Regarding `CN(C(=O)c1ccccn1)c1nnc(-c2ccccn2)s1`, the max dye-equivalent concentration result was “inactive”.

As to `CCc1ccc(NC(=O)CSc2nc3ccccc3c(=O)n2CCN2CCOCC2)cc1`, the max dye-equivalent concentration result is “inactive”.

As for `Cc1c(NC(=O)c2coc(=O)c(Br)c2)c(=O)n(-c2ccccc2)n1C`, the max dye-equivalent concentration was 190 nM (active).

Turning to `O=C(O)CSCc1nc2ccccc2s1`, the max dye-equivalent concentration result was “inactive”.
